Results filed as inconclusive are left out. Active and inactive are the calls of the source. The call rests on the fitted dose curve; in most records, active means well fitted curve in the direction sought with a large enough effect; inconclusive means small, poorly fitted or top-dose-only effect, or another doubt; inactive means no such curve, though single readings can be large; an effect the other way counts as inactive or inconclusive.
Tests used:
[1] = qHTS of pediatric cancer cell lines to identify multiple opportunities for drug repurposing: Primary screen for NB-EBc1 cells (AID 1347095)
Method in brief: (§1)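 Cells seeded at 500-1,000 cells/well in growth media, rested 5 hours at 37 degrees C, 5% CO2, then dosed; MIPE compounds at 11-point (from 0.78 nM) and NPC at 8-point (from 0.59 nM) final concentrations. Viability by CellTiter-Glo luminescence after 48 hours.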

[2] = qHTS of pediatric cancer cell lines to identify multiple opportunities for drug repurposing: Primary screen for U-2 OS cells (AID 1347096); further: nearly all actives have a fitted effect of over 50% in size
Method in brief: (§2)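 Viability after 48 h compound treatment at 37C, 500-1,000 cells/well, read as ATP luminescence with CellTiter-Glo. Primary screens used 11-point (MIPE, 0.78 nM-46 µM) or 8-point (NPC, 0.59 nM-46 µM) final concentrations; follow-up screens used 11-point dilutions.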

[3] = qHTS of pediatric cancer cell lines to identify multiple opportunities for drug repurposing: Primary screen for Saos-2 cells (AID 1347097); further: nearly all actives have a fitted effect of over 40% in size
Method in brief: as §1

[4] = qHTS of pediatric cancer cell lines to identify multiple opportunities for drug repurposing: Primary screen for SK-N-SH cells (AID 1347098);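 further: DMSO served as neutral control and bortezomib at 2.3 µM as positive control; nearly all actives have a fitted effect of over 65% in size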
Method in brief: (§3)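 Cells (500-1,000/well) rested 5 h, then received compounds for 48 h; metabolically active cells were measured by CellTiter-Glo luminescence. Final concentrations spanned up to 46 µM (MIPE, 11-point) or 0.59 nM-46 µM (NPC, 8-point) in primary screens, 11-point in follow-ups.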

[5] = qHTS of pediatric cancer cell lines to identify multiple opportunities for drug repurposing: Primary screen for NB1643 cells (AID 1347099); further: nearly all actives have a fitted effect of over 50% in size
Method in brief: as §1

[6] = qHTS of pediatric cancer cell lines to identify multiple opportunities for drug repurposing: Primary screen for LAN-5 cells (AID 1347100)
Method in brief: as §2

[7] = qHTS of pediatric cancer cell lines to identify multiple opportunities for drug repurposing: Primary screen for BT-12 cells (AID 1347101); further: nearly all actives have a fitted effect of over 25% in size
Method in brief: as §3

[8] = qHTS of pediatric cancer cell lines to identify multiple opportunities for drug repurposing: Primary screen for Rh18 cells (AID 1347102); further: nearly all actives have a fitted effect of over 65% in size
Method in brief: as §2

[9] = qHTS of pediatric cancer cell lines to identify multiple opportunities for drug repurposing: Primary screen for RD cells (AID 1347104); further: nearly all actives have a fitted effect of over 55% in size
Method in brief: as §1

[10] = qHTS of pediatric cancer cell lines to identify multiple opportunities for drug repurposing: Primary screen for MG 63 (6-TG R) cells (AID 1347105); further: nearly all actives have a fitted effect of over 50% in size
Method in brief: as §1

[11] = qHTS of pediatric cancer cell lines to identify multiple opportunities for drug repurposing: Primary screen for control Hh wild type fibroblast cells (AID 1347106);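 further: series mostly up to about 46 µM; a drop in luminescence marks cytotoxicity and a rise apparent proliferation; nearly all actives have a fitted effect of over 55% in size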
Method in brief: as §2

[12] = qHTS of pediatric cancer cell lines to identify multiple opportunities for drug repurposing: Primary screen for Rh30 cells (AID 1347107); further: series mostly up to about 46 µM; nearly all actives have a fitted effect of over 75% in size
Method in brief: as §2

[13] = qHTS of pediatric cancer cell lines to identify multiple opportunities for drug repurposing: Primary screen for Rh41 cells (AID 1347108);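 further: series mostly up to about 46 µM; luminescence drop marks cytotoxic hits; nearly all actives have a fitted effect of over 70% in size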
Method in brief: as §1

[14] = qHTS of pediatric cancer cell lines to identify multiple opportunities for drug repurposing: Primary screen for OHS-50 cells (AID 1347103); further: nearly all actives have a fitted effect of over 40% in size
Method in brief: as §3

[15] = qHTS of pediatric cancer cell lines to identify multiple opportunities for drug repurposing: Confirmatory screen for NB1643 cells (AID 1347109); further: potency means the concentration at half of the fitted maximal effect; nearly all actives have a fitted effect of over 45% in size
Method in brief: as §2

[16] = qHTS of pediatric cancer cell lines to identify multiple opportunities for drug repurposing: Confirmatory screen for SK-N-MC cells (AID 1347111);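 further: potency means the concentration at half of the fitted maximal effect; cells exposed to compound for 48 h before the readout; nearly all actives have a fitted effect of over 70% in size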
Method in brief: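 SK-N-MC cells at 500-1,000 cells/well in growth media were pre-incubated 5 h, then exposed to compounds at 11-point dilutions for 48 h at 37 degrees C, 5% CO2. Viability was read as CellTiter-Glo luminescence.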

[17] = qHTS of pediatric cancer cell lines to identify multiple opportunities for drug repurposing: Confirmatory screen for LAN-5 cells (AID 1347113); further: potency means the concentration at half of the fitted maximal effect; nearly all actives have a fitted effect of over 65% in size
Method in brief: as §2

[18] = qHTS of pediatric cancer cell lines to identify multiple opportunities for drug repurposing: Confirmatory screen for DAOY cells (AID 1347114); further: nearly all actives have a fitted effect of over 65% in size
Method in brief: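 Viability measured as metabolically active cells via CellTiter-Glo luminescence following 48 hours of compound exposure, 11-point dilutions in confirmatory testing. 500-1,000 cells/well plated 5 hours before dosing; controls were DMSO and 2.3 µM bortezomib.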

Measured: Potency

c1ccc2c(c1)CCc1ccccc1N2
inactive: [1] | [2] | [3] | [4] | [5] | [6] | [7] | [8] | [9] | [10] | [11] | [12] | [13]

NCC(=O)O
inactive: [1] | [2] | [3] | [4] | [5] | [6] | [7] | [14] | [9] | [10] | [11] | [12] | [13]

OCCCc1ccccc1
inactive: [1] | [2] | [3] | [4] | [5] | [6] | [8] | [14] | [9] | [10] | [11] | [12] | [13]

Oc1ccccc1-c1nnco1
inactive: [1] | [2] | [3] | [4] | [5] | [6] | [7] | [8] | [9] | [10] | [11] | [13]

CC(NC(CCc1ccccc1)C(=O)O)C(=O)N1C(=O)N(C)CC1C(=O)O (centres undefined)
inactive: [1] | [2] | [3] | [4] | [5] | [6] | [7] | [8] | [9] | [10] | [11] | [12] | [13]

OCc1cccnc1
inactive: [1] | [2] | [3] | [4] | [5] | [6] | [8] | [14] | [9] | [10] | [11] | [12] | [13]

CCCCC(=O)OCC(=O)[C@H]1[C@H](C)C[C@H]2[C@@H]3C[C@H](F)C4=CC(=O)C=C[C@]4(C)[C@@]3(F)[C@@H](O)C[C@@]21C
active: [15] 18.5 µM | [16] 10.4 µM | [17] 23.3 µM
inactive: [1] | [2] | [3] | [4] | [5] | [6] | [7] | [8] | [9] | [10] | [11] | [13] | [18]

CC(C)CCCC(C)NCCC(C)C (centres undefined)
inactive: [1] | [2] | [3] | [4] | [5] | [6] | [8] | [14] | [9] | [10] | [11] | [12] | [13]

O=C1CC2(CCCC2)CC(=O)N1
inactive: [1] | [2] | [3] | [4] | [5] | [7] | [8] | [14] | [9] | [10] | [11] | [12] | [13]
